KCNH2 3.1 inh: KCNH2 3.1 (human) potassium channel inhibition; U2OS KCNH2 3.1, thallium flux FluxOr; hits give low values; activity change, % (tested at about 1.8 µM); actives 0.95% (n = 340,000); AID 720553;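 active = maximum activity change below -70%; inconclusive = maximum activity change from -70% to -50%; inactive = maximum activity change above -50%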;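 note: thallium influx rate constant from kinetic fluorescence after stimulation buffer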
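Thallium flux read-out: FluxOr dye with Red40 quencher in HBSS/HEPES, 45 min at RT. Rate constants from kinetic reads were normalized to positive and negative DMSO controls. Cells: U2OS virally expressing the 3.1 isoform.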
Tb PFK inh: blocks T. brucei phosphofructokinase; O15648; Potency, µM (top dose mostly 57.5 µM), most hits filed as inhibitors; AID 485367; T. brucei PFK, ADP-Glo luminescence; actives 0.17% (n = 330,000); active = well fitted inhibition curve with a large enough effect; inconclusive = small, poorly fitted or top-dose-only effect, or effect the other way; note: nearly all actives have a fitted effect of over 60% in size
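In TEA buffer at pH 8.0 with 5 mM MgCl2, enzyme (1.25 nM) converted F6P (0.5 mM) and ATP (0.1 mM) for 45 min at room temperature. ADP product was read by luciferase luminescence.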
TSG101-PTAP inh: blocks PTAP/TSG101 interaction to inhibit HIV-1 budding. Q99816. Fluorescence polarization, FITC-PTAP peptide / Tsg101 binding. Potency, µM (titrated, usually from 115 µM), actives largely listed as inhibitors. 340,000 tested, under 10 active; active = well fitted inhibition curve with a large enough effect in the main read-out, with a control signal flat, not every such curve was filed as active; inconclusive = small, poorly fitted or top-dose-only effect, or effect the other way, or a change in a side signal; inactive = no such curve, though single readings can be large or run the other way
Target sequence (Q99816 whole entry, looked up): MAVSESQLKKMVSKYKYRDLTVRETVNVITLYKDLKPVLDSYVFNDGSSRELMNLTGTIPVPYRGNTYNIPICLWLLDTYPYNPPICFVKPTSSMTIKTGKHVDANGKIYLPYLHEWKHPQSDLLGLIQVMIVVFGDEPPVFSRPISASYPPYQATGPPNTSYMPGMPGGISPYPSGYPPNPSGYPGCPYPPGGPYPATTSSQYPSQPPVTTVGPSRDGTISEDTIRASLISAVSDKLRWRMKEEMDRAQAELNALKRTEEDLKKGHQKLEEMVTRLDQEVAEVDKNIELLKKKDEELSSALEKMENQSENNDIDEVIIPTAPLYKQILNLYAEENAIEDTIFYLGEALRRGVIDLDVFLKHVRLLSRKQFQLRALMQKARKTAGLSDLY
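Compounds were pin-transferred onto Tsg101 binding domain (10 uM final) in HEPES pH 7.5 buffer, then FITC-PTAP peptide was added at 50 nM final. After 20 min at RT, polarization reported peptide displacement across a qHTS concentration series.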
KCNH2 WT inh: KCNH2 (human, wildtype) channel inhibition; AID 720551; actives 0.37% (n = 340,000); activity change, % at 1.84 µM; U2OS, BacMam KCNH2, thallium flux FluxOr; hits give low values;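 active = maximum activity change below -70%; inconclusive = maximum activity change between -70% and -50%; inactive = maximum activity change above -50%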
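U2OS cells transduced with wild-type KCNH2 virus are loaded with FluxOr dye for 45 min, and thallium flux is measured in kinetic reads before and after stimulation buffer. Rate constants are normalized to DMSO controls.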
Hits are given with their value; . = inactive; ? = inconclusive; / = no result given. Rows were chosen to be rich in hits. Some 1.2% of all compounds tested hit in one or more screens of this group.

SMILES	KCNH2 3.1 inh	Tb PFK inh	TSG101-PTAP inh	KCNH2 WT inh
COc1ccc(C[C@@H]2CN3C(=NC[C@@H]3C)N2C[C@H](C)NC(=O)CCC2CCCCC2)cc1	-84	.	.	-129
COc1ccc(C2=Nc3ccc(Br)cc3C(c3ccccc3)N2CC(=O)NN)cc1 (stereo not drawn)	-72	.	.	.
CC1CN(C(=O)CCC(=O)NCc2ccccc2Cl)c2ccccc2S1 (stereo not drawn)	.	.	.	.
Cc1ccc(C(=O)N/C(=C/c2ccc(F)cc2)C(=O)NCc2ccncc2)cc1	-90.0	.	.	?
CCCCCCCC(=O)N/N=C/c1ccc(Br)cc1	-82	.	.	.
CCOc1ccccc1NC(=O)Cn1nnc(C(=O)Nc2ccc(C)cc2)c1N	.	.	.	-127.2
COc1ccccc1C1CCN(Cc2ccccc2)CC1	.	.	.	.
CCN1CCN(S(=O)(=O)c2ccc(OC)c(Br)c2)CC1	.	.	.	-89
COc1ccc(NC(=O)c2ccc(-c3ccccc3)cc2)cc1S(=O)(=O)N1CCOCC1	-71	.	.	.
O=C(NC1CCCCC1)N1CCC(c2nc3ccccc3[nH]2)CC1	.	.	.	.
CCOc1ccccc1NS(=O)(=O)N(C)C	.	.	.	.
O=C1CCCN1CCCNc1ncnc2c1[nH]c1ccc(Cl)cc12	.	.	.	.
Cc1ccc(NC(=O)CCN2CCC(Cc3ccccc3)CC2)cc1	-124	.	.	.
CC[N+](CC)(CC)CC(=O)Nc1ccc(SC(F)F)cc1	.	.	.	.
CCC(=O)C1CCCN(C(=O)CCc2nnc(-c3ccc(C(C)=O)s3)o2)C1 (stereo not drawn)	.	.	.	.
O=C(C1CCCCC1)N1CCC(c2nc3ccccc3[nH]2)CC1	-89.6	.	.	.
COc1ccc(C)cc1NC(=O)CCN1CCN(C/C=C/c2ccccc2)CC1	-99	.	.	?
COc1ccc(C(=O)Oc2cc3c4c(c2)C(C)=CC(C)(C)N4C(=O)C3=O)cc1OC	-71.7	.	.	.
O=C(Nc1ccc(N2CCN(C(=O)c3ccccc3)CC2)c(Cl)c1)c1ccc(Br)o1	-102	.	.	.
COc1cccc(CN(C)C(=O)c2ccccc2Sc2ccccc2C#N)c1	-93	.	.	.
Cc1ccc(C)c(NC(=O)C2CCCN2/C=C/C(=O)C(F)(F)F)c1 (stereo not drawn)	-118.9	.	.	.
Cc1c(NC(=O)COC(=O)c2cccc(F)c2)c(=O)n(-c2ccccc2)n1C	.	/	/	.
Cc1ccc(-c2csc(=S)[nH]2)cc1	-78.2	.	.	.
COc1cccc(OCC(=O)N2CCCc3ccccc32)c1	.	.	.	.
CCN1C(=O)[C@H]2[C@H]3CN=C(SCc4ccc(C)cc4)N3[C@@](Cc3ccccc3)(C(=O)OC)[C@H]2C1=O	.	.	.	.
SMILES	KCNH2 3.1 inh	Tb PFK inh	TSG101-PTAP inh	KCNH2 WT inh
CC1CN(S(=O)(=O)c2cccc(C(=O)NCC(c3cccs3)N3CCOCC3)c2)CC(C)O1 (stereo not drawn)	.	/	.	.
CCOc1ccc(Br)cc1S(=O)(=O)Nc1ccc(C(=O)OCC(=O)Nc2ccc(C#N)cc2)cc1	-93	.	.	.
N#Cc1ccc(OCC(=O)N2CCN(c3ccc(C(F)(F)F)cn3)CC2)cc1	-92	.	.	.
CNC(=O)CSc1nnc(-c2ccco2)n1-c1cccc(C)c1C	.	.	.	.
CN(C)Cc1c(C(=O)N/N=C/c2ccc(OCc3c(F)cccc3Cl)cc2)nnn1-c1nonc1N	-86	.	.	.
CCOc1cc(C)ccc1OCc1nnc(SCC(=O)c2cccc([N+](=O)[O-])c2)n1C	.	.	.	.
CCC(C)Sc1ccc(-c2nc3ccc(C)cn3c2NCc2ccccc2)cc1OC (stereo not drawn)	.	.	?	.
Cc1c(NC(=S)NC(=O)c2cccc3ccccc23)cccc1C(=O)O	.	.	.	.
CCOc1cc(S(=O)(=O)N2CCN(Cc3ccccc3)CC2)ccc1Br	-82	/	.	.
CC(=O)c1ccc(N2CCN(C(=O)c3nn(Cc4ccccc4)c(=O)c4ccccc34)CC2)cc1	-86.0	.	.	?
COc1ccc(CN2C[C@H](Cc3ccccc3)[C@@H](CC(=O)Nc3ccccc3)C2=O)cc1	.	.	.	.
COc1ccc(NC(=O)CN2CCCC2)cc1	.	.	.	.
COc1cccc(-c2nn(C)c3sc(C(=O)NCc4ccc5c(c4)OCO5)cc23)c1	-91.6	.	.	.
O=C(c1ccc(Br)cc1)N1CCC(C(=O)N2CCN(Cc3ccccc3)CC2)CC1	.	.	.	.
Cc1ccc(NC(=O)C2CCCN(C(=O)c3ccc(Cl)cc3)C2)cc1C (stereo not drawn)	-121.7	.	.	.
O=C(CN1C(=O)NC2(CCc3ccccc32)C1=O)c1ccc(F)cc1 (stereo not drawn)	.	.	.	.
CN(C)S(=O)(=O)c1cccc(C(=O)N(Cc2ccc(F)cc2)Cc2ccco2)c1	.	.	.	.
O=C(Cc1ccc([N+](=O)[O-])cc1)N1N=C(c2ccncc2)CC1(O)C(F)(F)F (stereo not drawn)	.	.	.	/
CCOC(=O)C1(CCOc2ccccc2)CCN(Cc2ccc(OC)c(COC)c2)CC1	?	.	.	.
COc1cc(C2SCCS2)cc(Br)c1Oc1ncccc1[N+](=O)[O-]	.	.	.	.
CC1(C)CC(=O)C2=C(C1)N(c1ccc(F)cc1)C(=O)C2(O)C(F)(F)F (stereo not drawn)	-119.6	.	.	.
CCCCc1cc(=O)oc2c(C)c(OCC(=O)NCC3CCC(C(=O)O)CC3)ccc12 (stereo not drawn)	.	.	.	.
COc1ccc(CCNC(=O)C(=O)NCC2CCCN2S(=O)(=O)c2ccc(OC)cc2)cc1 (stereo not drawn)	.	.	.	.
COC(=O)c1cc(S(=O)(=O)N2CCN(c3ccccc3F)CC2)c[nH]1	-79	.	.	.
COc1ccccc1N1CCN(C2CCN(S(=O)(=O)c3ccc(NC(C)=O)cc3)CC2)CC1	.	.	.	.
SMILES	KCNH2 3.1 inh	Tb PFK inh	TSG101-PTAP inh	KCNH2 WT inh
CCOC(=O)c1ccc(N2C(=O)C3CCCN3C2=S)cc1 (stereo not drawn)	.	.	.	.
Oc1ccc(-c2nccs2)cc1	-120	/	.	.
O=C(c1cc(-c2ccc(Cl)cc2)n(-c2ccc(Cl)cc2)n1)N1CCOCC1	-98	.	.	-70
COCCN(C(=O)COC(=O)c1c(NC(C)=O)sc(C)c1C)c1c(N)n(Cc2ccccc2)c(=O)[nH]c1=O	.	.	.	.
CCCCN(C(=O)CSCC(=O)Nc1ccc(C)cc1)c1c(N)n(CCCC)c(=O)[nH]c1=O	.	.	.	.
O=S(=O)(Nc1ncn[nH]1)c1ccc(Cl)cc1	-85	.	.	.
Cc1cc(C)n(-c2nc3ccccc3n3cnnc23)n1	-103	.	.	.
COc1ccc(NC(=O)Nc2cccc3c2O[C@H](CN(C)S(C)(=O)=O)[C@@H](C)CN([C@H](C)CO)C3=O)cc1	.	.	.	.
Nc1ncc(CCN2CCOCC2)c(-c2ccc(F)cc2)n1	.	.	.	-120.8
Cc1ccc(CN2CCSCC2)cc1	.	.	.	.
